# Results taken from PubChem BioAssay (NCATS).
# Records with an inconclusive call do not appear. A call without a number means that no potency is given here. Calls of active or inactive are those of the source. Calls follow the shape of the dose curve; as a rule, active = well fitted inhibition curve with a large enough effect; inconclusive = small, poorly fitted or top-dose-only effect; inactive = no such curve, though single readings can be large or run the other way.
# Molecular target: Retinaldehyde dehydrogenase 3 (Homo sapiens) (UniProt P47895)
# Experiment: qHTS for Inhibitors of the Aldehyde Dehydrogenase Family (ALDH1A3) Primary screen (AID 2061315)
# Conditions: ALDH inhibition qHTS; series mostly up to 56 µM
SMILES,Potency,"activity change, negative = inhibition"
C=C1CCC2C(C)(C)C(O)CCC2(C)C1CCC(C)CCO (stereo not given),inactive,
C=CC1(C)CC(OC(=O)C(=C)C(O)COC(C)=O)C(C(=C)C(=O)OC)C(O)C1C(=C)CO (stereo not given),inactive,
C[C@@H]1O[C@@H](O[C@H]2[C@H](O[C@H]3[C@H](O[C@H]4CC[C@@]5(C)C(CC[C@]6(C)C5CC=C5[C@@H]7CC(C)(C)C[C@@H](O)[C@]7(C)CC[C@]56C)[C@@]4(C)CO)O[C@H](C(=O)O)[C@@H](O)[C@@H]3O)O[C@H](CO)[C@H](O)[C@@H]2O)[C@H](O)[C@H](O)[C@H]1O (stereo not given in full),inactive,
CC1(C)CC[C@]2(C(=O)O[C@@H]3O[C@H](CO)[C@@H](O)[C@H](O)[C@H]3O)CC[C@]3(C)C(=CCC4[C@@]5(C)CC[C@H](O[C@@H]6O[C@H](C(=O)O)[C@@H](O)[C@H](O)[C@H]6OC6OC(CO)C(O)C(O)C6O)C(C)(C)C5CC[C@]43C)[C@@H]2C1 (stereo not given in full),inactive,
Cc1cc(F)ccc1-c1nc(NCCN=C(N)NC#N)nc2c1ccc(=O)n2-c1c(F)cccc1F,inactive,
CCC(C)/C=C(C)/C=C/C1=CC2=C(Cl)C(=O)C(C)(OC(C)=O)C(=O)C2=CN1C(CC(=O)O)C(=O)O (stereo not given),inactive,
COc1ccc([C@H]2OC[C@H]3O[C@@H](O[C@H]4[C@@H]2NC[C@@H]4O)[C@H](O)[C@H]3O)cc1,inactive,
CCC(C)CNCC(=O)N1CCC2SC=CC2C1COc1cccc(C)c1 (stereo not given),inactive,
COc1c2c(c(C)c3c1C(=O)OC3)OC1(C)CC(O)C34OC(OC)(CCC3(C)C1C2)OC4(C)CO (stereo not given),inactive,
O=C(OCC1OC(Oc2ccc(O)cc2COC(=O)C2(O)C(O)CCC(=O)C2OC(=O)C2C=CCC2)C(OC(=O)C2C=CCC2)C(O)C1O)C1C=CCC1 (stereo not given),inactive,
C[C@@H]1CC[C@]2(C(=O)O[C@@H]3O[C@H](CO[C@@H]4O[C@H](CO)[C@@H](O[C@@H]5O[C@@H](C)[C@H](O)[C@@H](O)[C@H]5O)[C@H](O)[C@H]4O)[C@@H](O)[C@H](O)[C@H]3O)CC[C@]3(C)C(=CCC4[C@@]5(C)C[C@@H](O)[C@H](O)[C@@](C)(CO)C5CC[C@]43C)C2[C@H]1C (stereo not given in full),inactive,
CC(C)C1(O[C@@H]2O[C@H](CO)[C@@H](O)[C@H](O)[C@H]2O)CC=C(CO)CC1 (stereo not given in full),inactive,
CC#C[C@@H](CC(=O)O)c1ccc(OCc2ccc(CN3CCC4(C=Cc5ccccc54)CC3)s2)cc1,inactive,
CC(=O)OC1C(CO)OC(O[C@H]2[C@H](OC(=O)[C@]34CCC(C)(C)C[C@H]3C3=CCC5[C@@]6(C)CC[C@H](O[C@@H]7O[C@H](C(=O)O)[C@@H](O)[C@H](O[C@@H]8OC[C@@H](O)[C@H](O)[C@H]8O)[C@H]7O[C@@H]7O[C@H](CO)[C@H](O)[C@H](O)[C@H]7O)[C@@](C)(C=O)C6CC[C@@]5(C)[C@]3(C)C[C@H]4O)O[C@H](C)[C@H](OC3OC(C)C(OC4OCC(O)C(O)C4O)C(O)C3O)[C@@H]2O)C(O)C1O (stereo not given in full),,4.72% [at 11.2 µM] (inactive)
CC1(C)CC[C@]2(C(=O)O[C@@H]3O[C@H](CO)[C@@H](O)[C@H](O)[C@H]3O)CC[C@]3(C)C(=CCC4[C@@]5(C)C[C@@H](O)[C@H](O)[C@@](C)(CO)C5CC[C@]43C)C2C1 (stereo not given in full),inactive,
CC1CC(O)C2(C)C(C(=O)O)=CCCC2C1(C)CCc1ccoc1 (stereo not given),inactive,
CC(=O)O[C@@H]1C[C@@]2(C)C(CC[C@]3(C)C2CC=C2C4CC(C)(C)CC[C@]4(C(=O)O)CC[C@]23C)C(C)(C)[C@H]1O (stereo not given in full),inactive,
CC(C)C[C@@H](N)C(=O)N[C@H]1C(=O)N[C@@H](CC(N)=O)C(=O)N[C@H]2C(=O)N[C@H]3C(=O)N[C@H](C(=O)N[C@H](C(=O)O)c4cc(O)cc(O)c4-c4cc3ccc4O)[C@H](O)c3ccc(c(Cl)c3)Oc3cc2cc(c3O[C@@H]2O[C@H](CO)[C@@H](O)[C@H](O)[C@H]2O[C@H]2C[C@](C)(N)[C@H](O)[C@H](C)O2)Oc2ccc(cc2Cl)[C@H]1O,inactive,
COc1ccc(-n2c(SCC#N)nc3sc4c(c3c2=O)CCCC4)cc1,inactive,
CC1=C(C)C(=O)OC(C(C)C2C(O)CC3C4C5OC5C5(O)CC(OC6OC(CO)C(OC7OC(C)C(O)C(O)C7O)C(O)C6O)CC(O)C5(C)C4CCC32C)C1 (stereo not given),inactive,
